HDAC3 inhib – human HDAC3 inhibition; O15379; recombinant HDAC3, fluorogenic peptide/trypsin coupled, fluorescence; inhibition, % at 8.3 µM; 320,000 tested, 0.15% active; in the data active = inhibition above about 26%, passing the limit was not always enough; inconclusive = no clear call, values can overlap the other calls
Rtt109 Vps75 – C. albicans Rtt109 histone acetyltransferase inhibition | 330,000 tested, 0.16% active | inhibition, % at 34.9 µM | AID 540336 | Q5AAJ8 | purified Rtt109/Vps75, ThioGlo CoA-SH fluorescence, 4 h;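 active = inhibition of at least 50% in every replicate; inconclusive = best replicate reaches 50% inhibition but some replicates fall short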
Target sequence (Q5AAJ8 whole entry, looked up): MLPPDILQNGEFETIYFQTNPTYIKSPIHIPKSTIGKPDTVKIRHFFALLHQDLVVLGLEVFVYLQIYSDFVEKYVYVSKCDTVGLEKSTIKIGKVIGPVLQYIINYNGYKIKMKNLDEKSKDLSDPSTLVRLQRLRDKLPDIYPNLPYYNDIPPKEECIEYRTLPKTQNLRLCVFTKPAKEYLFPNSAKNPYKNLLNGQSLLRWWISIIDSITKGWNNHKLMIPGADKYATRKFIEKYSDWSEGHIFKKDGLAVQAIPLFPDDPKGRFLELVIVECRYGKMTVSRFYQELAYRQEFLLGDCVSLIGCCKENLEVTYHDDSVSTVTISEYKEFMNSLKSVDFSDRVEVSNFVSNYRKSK
GRK2 inh – human GRK2 inhibition via aptamer displacement; P25098; bead flow cytometry, FAM-aptamer displacement from GRK2; inhibition of aptamer binding, % at 10 µM; 330,000 tested, 0.59% active; AID 488847;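 active = inhibition of aptamer binding above 40%, roughly 3 SD of noise, on plates passing a quality check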;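 note: median bead fluorescence of bound FAM aptamer so fluorescent compounds give negative values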
Efflux pump inh – blocks antifungal efflux pumps in multiplex yeast assay. S. cerevisiae Candida pump triplex, Nile Red efflux. inhibition, % at 10 µM. 330,000 tested, 0.44% active. AID 485275;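 active = plate passing quality check with inhibition over a set limit, or well fluorescence over plate mean plus 4 SD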;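 note: Nile Red retained in pooled yeast measured as flow cytometry median fluorescence; higher means more Nile Red kept so more efflux inhibition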
ALR H2O2 inh – blocks human ALR sulfhydryl oxidase activity; P55789; purified ALR, DTT oxidation, H2O2 HRP-luminol luminescence; inhibition, % (no concentration beside the values); 290,000 tested, 3.8% active; AID 485317;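 active = mean replicate inhibition above about 79%, with every replicate also reaching it, limit read from the data; inconclusive = only one of the two criteria met; inactive = mean below limit and not every replicate reaching it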
Rce1 inhib – blocks yeast Ras-converting enzyme | AID 2563 | yeast membranes, quenched prenylated peptide cleavage fluorescence | calls only | 290,000 tested, 0.27% active | Q03530;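 active = fall in fluorescence gain of 50% or more versus controls, with final raw signal at or below 3038400; inconclusive = same 50% fall but final raw signal above 3038400; inactive = fall in fluorescence gain under 50%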
Target sequence (Q03530 whole entry, looked up): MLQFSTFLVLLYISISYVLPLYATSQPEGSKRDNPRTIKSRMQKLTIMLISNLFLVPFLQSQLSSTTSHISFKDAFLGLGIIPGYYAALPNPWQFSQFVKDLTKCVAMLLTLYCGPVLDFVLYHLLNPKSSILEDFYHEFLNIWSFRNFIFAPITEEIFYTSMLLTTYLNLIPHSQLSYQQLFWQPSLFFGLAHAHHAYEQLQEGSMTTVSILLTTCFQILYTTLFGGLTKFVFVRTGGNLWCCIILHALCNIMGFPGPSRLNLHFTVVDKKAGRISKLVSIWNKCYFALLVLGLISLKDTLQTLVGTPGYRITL
Of the large screens only hits and unclear results are named; the others gave an inactive call. Most compounds without a hit are left out; they make up all but 4.5% or so of the library.

Cc1c(C(=O)NC2CCN(Cc3ccccc3)C2)oc2c(Cl)cccc12 (stereo not drawn)	none
CCOC(=O)C1CCCN(c2c(NCCCN(CC)c3cccc(C)c3)c(=O)c2=O)C1 (stereo not drawn)	ALR H2O2 inh 98
CN(C)c1ccc(/C=N/NC(=O)c2ccc3c(c2)OCO3)cc1	ALR H2O2 inh 97.5
Cc1c(C(=O)Nc2ccccc2F)sc2ncn(CC(=O)N3CCOCC3)c(=O)c12	none
COC(=O)N1C(=O)[C@](Cc2ccccc2)(c2ccccc2)N1C(=O)OC	none
O=C(Nc1cccc(S(=O)(=O)N2CCCC2)c1)c1ccc(Cl)nc1	none (no result: Rce1 inhib)
O=C(O)c1ccc(NS(=O)(=O)c2cccc(C(=O)Nc3cccc(C(=O)O)c3)c2)cc1	none
COc1ccccc1/C=C/CN1CCCC(CCC(=O)NCc2ccccc2F)C1 (stereo not drawn)	none
COc1cc(C2OC(=O)C3C(c4ccc(OC(C)=O)c(OC)c4)OC(=O)C23)ccc1OC(C)=O (stereo not drawn)	none (no result: HDAC3 inhib)
Cc1ccc(-n2c(SCC(N)=O)nc3c(oc4ccccc43)c2=O)cc1	none
CCCCCCSc1ccc([C@@H]2[C@@H]3C(=O)N(C)C(=O)[C@@H]3[C@]3(C(=O)OC)CCCCN23)cc1OC	HDAC3 inhib 36.1
COc1cc(/C=N/NC(=O)c2c(-c3ccccc3)noc2C)ccc1O	ALR H2O2 inh 98.8
COc1cc(-c2nnc(SCC(=O)NC3CCCC3)n2C)cc(OC)c1O	none (no result: ALR H2O2 inh)
CC1=[N+](C)N(c2ccccc2)C(=O)C1N=Cc1ccccc1Cl (stereo not drawn)	ALR H2O2 inh 77 (no result: Rce1 inhib)
C=CCOc1ccc(/C(O)=C2\C(=O)C(=O)N(CCOC)C2c2cccnc2)cc1 (stereo not drawn)	Rtt109 Vps75 60
CC1Cc2cc(S(=O)(=O)N3CCC(C(=O)NCc4ccco4)CC3)ccc2N1C(=O)C1CCC1 (stereo not drawn)	none
COc1ccc(CNC(=O)c2cccc(N(C)C)c2)cc1	ALR H2O2 inh 82.7
Cc1ccccc1-n1cc(CNC(=O)CCc2nnc(CCc3ccccc3)o2)cn1	none (no result: ALR H2O2 inh)
COc1cccc(C(=O)n2c(SC)nc3cc4c(cc32)OCCO4)c1	HDAC3 inhib 92.0 (no result: Rce1 inhib)
O=C(NCC1CCCO1)c1ccc(N2CCCCC2)c([N+](=O)[O-])c1 (stereo not drawn)	none
COc1ccc(Nc2nc(N3CCCC3)c3ccccc3n2)cc1	Rtt109 Vps75 inconclusive (no result: ALR H2O2 inh)
N#CC1=C(N)SC(N)=C(C#N)C1c1ccc([N+](=O)[O-])cc1	ALR H2O2 inh 98
COC(=O)c1ccc(CSc2nc3sc(C(=O)O)c(C)c3c(=O)[nH]2)cc1	none (no result: Rtt109 Vps75)
CC[C@@]1(C(=O)OC)N[C@H](CN(C)C(=O)c2ccc(F)cc2)[C@@H]2C(=O)N(Cc3ccccc3)C(=O)[C@@H]21	none (no result: Rce1 inhib)
CCOc1ccc(NC(=O)CN(C)S(=O)(=O)c2ccc(-c3ccc(=O)[nH]n3)s2)cc1	none
COc1ccc2c(-c3ccccc3)cc(SCC(=O)NC(N)=O)nc2c1	none
CN(C)S(=O)(=O)c1ccc(NC(=O)CN2C(=O)NC(Cc3ccccc3)C2=O)cc1 (stereo not drawn)	none (no result: Rce1 inhib)
CC1(C)CC(=O)C=C(c2cccc(Cl)c2O)C1	ALR H2O2 inh 96 (no result: Rce1 inhib)
O=C(Cc1ccc(F)cc1)Nc1nc(-c2ccc(F)c(F)c2)cs1	none
COc1ccc(CC(NC(C)=O)C(=O)NC2CCN(c3nc(C)cc(C)c3C#N)CC2)cc1 (stereo not drawn)	Rtt109 Vps75 53 (no result: ALR H2O2 inh)
O=C1CCCC2=C1C(c1ccc3c(c1)OCO3)c1c([nH]n(-c3ccccc3)c1=O)N2 (stereo not drawn)	none
COc1ccc(-c2[nH]c(-c3ccc(Cl)cc3)nc2SCC(=O)Nc2nccs2)cc1	ALR H2O2 inh 93.6
COc1ccc2oc3cc(C)[n+]([O-])c(-c4ccc(C)cc4)c3c2c1	ALR H2O2 inh 93.3
Cc1ccc(C(=O)O)cc1NC(=S)NC(=O)c1ccc(-c2ccccc2)cc1	ALR H2O2 inh 98.2
COc1ccc(C(=O)NNC(=O)c2cccs2)cc1S(=O)(=O)N1CCOCC1	none (no result: Rce1 inhib)
Cc1cccc(CSC2=NCCN2C(=O)c2ccco2)c1	HDAC3 inhib inconclusive, ALR H2O2 inh 96
CCC(=NCc1ccco1)c1c(C(F)(F)F)[nH]n(-c2nc3ccccc3s2)c1=O	ALR H2O2 inh 86.0
CCOc1ccccc1CNC(=O)c1cc2occc2n1C	Rce1 inhib active
COc1cc(/C=N/NC(=S)NCc2ccco2)cc(OC)c1OC	none
COc1ccc(-n2c(-c3ccc(Cl)cc3Cl)n[nH]c2=S)c(OC)c1	none
CC(=O)NC(C)c1cc(Cl)c2ccccc2c1O (stereo not drawn)	none (no result: Rce1 inhib)
CCC1CCCCN1CCCCOc1cccc(Cl)c1 (stereo not drawn)	none
CCCCOc1ccc(/C(N)=N/O)cc1	ALR H2O2 inh 99
COC(=O)/C=C/c1ccc(OC(=O)OC)c(OC(=O)OC)c1	ALR H2O2 inh 98.0
CCN(CC)CCCNC(=O)c1ccc2c3n(nc2c1)-c1ccc(Cl)cc1CO3	ALR H2O2 inh 99 (no result: GRK2 inh, Efflux pump inh)
COc1cc(/C=C2\C(=O)ON=C2c2ccccc2)cc(Cl)c1O	ALR H2O2 inh 99
O=C(c1ccc2nccnc2c1)N1CCN(c2cccc(C(F)(F)F)c2)CC1	none (no result: Rce1 inhib)
O=C(CSc1nnc(CNC(=O)c2c(F)cccc2Cl)o1)Nc1ccccc1	none
COc1ccc(NC(=O)CSc2nc(O)cc(=O)[nH]2)c(OC)c1	ALR H2O2 inh 99
NS(=O)(=O)c1ccc(CCNC(=O)c2ccc(-c3ccccc3)cc2)cc1	none
O=C(NC(=S)NCc1ccncc1)c1ccccc1	ALR H2O2 inh 93.7
CC1(C)Oc2ccc(C(=O)N/N=C/c3ccc(O)cc3)cc2NC1=O	ALR H2O2 inh 99.3
O=C(Nc1ccc2nc3n(c(=O)c2c1)CCCCC3)C(=O)N1CCN(c2ccc(F)cc2)CC1	none
O=C(C1CC1)N1CCc2cc(S(=O)(=O)NCCCN3CCCCC3)ccc21	none
CCOc1ccc(/C=N/N2C(C)CCCC2C)cc1OC (stereo not drawn)	none (no result: ALR H2O2 inh)
O=C(CSc1nnc(CNC(=O)c2ccccc2F)o1)Nc1ccc2c(c1)OCO2	ALR H2O2 inh 98.9
O=C(CC1SC(=O)N(c2ccccc2)C1=O)Nc1ccc(Cl)cc1 (stereo not drawn)	HDAC3 inhib 45.5
CCOC(=O)c1c(NC(=O)COc2cccc3c2CCN(C)C3=O)sc2c1CCC2	ALR H2O2 inh 87
CCCCOc1ccc(CSC(=N)N)cc1Cl	ALR H2O2 inh 99
COc1ccc(-c2nc(CS(=O)CC(=O)NC3CCCC3)c(C)o2)cc1 (stereo not drawn)	ALR H2O2 inh 98
O=C(Nc1ccccc1C(=O)N1CCOCC1)c1ccc(F)cc1	none
CCOc1ccccc1N1CCN(C(=O)c2cccc(-c3ccc(O)cc3)c2)CC1	none
O=C(Nc1ccccc1)N1CCCC(c2nc(-c3ccc(F)cc3)no2)C1 (stereo not drawn)	none
COc1ccc(OC)c(CCNC(=O)CN2C(=O)CCSc3ccccc32)c1	none
CCCCN1C(=O)N(CCc2ccc(F)cc2)S(=O)(=O)c2cc(C(F)(F)F)ccc21	none (no result: HDAC3 inhib, ALR H2O2 inh, Rce1 inhib)
CC(OC(=O)C1=COCCO1)C(=O)NC(C)c1ccc(Cl)cc1Cl (stereo not drawn)	none (no result: ALR H2O2 inh)
O=C(/C=C/c1ccc2c(c1)OCO2)c1ccc(F)cc1	none (no result: GRK2 inh, Efflux pump inh)
O=C(C1CC1)N1CCc2cc(Br)cc(S(=O)(=O)NCc3ccccn3)c21	none
C/C(=N\N=C(/N)c1nonc1N)c1ccc2c(c1)OCO2	none
O=C(Nc1cccc(-c2nn[nH]n2)c1)c1csc2c1CCCC2	ALR H2O2 inh 98.8 (no result: HDAC3 inhib)
COc1cccc(N2CCN(CC(=O)Nc3ccc(S(=O)(=O)N4CCCCCC4)cc3)CC2)c1	HDAC3 inhib inconclusive (no result: ALR H2O2 inh, Rce1 inhib)
